VACV Venus inh = vaccinia inhibition (Venus reporter); Potency, µM (doses to about 36.5 µM), usual class: inhibitors; 330,000 compounds, 0.46% hits; Vaccinia virus Venus reporter expression, fluorescence; calls by dose curve; tested in A549 cells; also: nearly all actives have a fitted effect of over 30% in size
Vaccinia mCherry = vaccinia inhibition (mCherry reporter); Vaccinia virus mCherry reporter infection, fluorescence; Potency, µM (highest dose often 36.5 µM), hits mostly inhibitors; 310,000 compounds, 0.63% hits; calls by dose curve; tested in A549 cells; also: nearly all actives have a fitted effect of over 35% in size
HCMV inh = blocks human cytomegalovirus replication | HFF cells, HCMV-luciferase reporter, 72 h; hits give low values | activity change, negative = inhibition, % at 57.5 µM | 410,000 compounds, 4.5% hits | AID 1259415; in the data active = activity change below about -60%; inconclusive = no clear call, values can overlap the other calls; inactive = above about -39%
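Luciferase read-out from HCMV-luciferase-infected HFFs (MOI 1 PFU/cell) 72 h post infection at 37C; compounds added after 16 h cell attachment; activity normalized between buffer-only basal and Salinomycin (10uM) inhibitor controls.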
HCV inhibitor = HCV inhibition; Huh7.5.1 HCVcc-Cre infection, luciferase reporter, 44 h; AID 651820; 340,000 compounds, 3.4% hits; Potency, µM (titrated, usually from 41.8 µM), hits mostly inhibitors; active = well fitted inhibition curve with a large enough effect; inconclusive = small, poorly fitted or top-dose-only effect, or another doubt; inactive = no such curve, though single readings can be large or run the other way
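Infectious HCVcc-Cre (~0.5 moi) was added to cells just after compound, with cells seeded 4 h earlier at 1,000 per well. Luciferase activity after 44 h culture reported infection; substrate was incubated 15 min at room temperature before reading.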
FMDV inh = blocks foot and mouth disease virus; FMDV antiviral cell-based qHTS; Potency, µM (top dose mostly 57.9 µM), actives largely listed as inhibitors; 410,000 compounds, 1.2% hits; calls by dose curve; tested in HEK293T cells; also: read-out not given here; nearly all actives have a fitted effect of over 45% in size
A number is an active result; 0 = inactive; ? = inconclusive; - = no result given; [ ] = remark or other dose. Shown are actives, neighbours in structure and some others; about 7.3% of the full set was active somewhere.

SMILES	VACV Venus inh	Vaccinia mCherry	HCMV inh	HCV inhibitor	FMDV inh
COc1ccc(-c2c(-c3cc(OC)cc(OC)c3)n(C)c3ccc(-c4cnc(N)nc4)cc23)cc1	?	0	0	0	0
C=CCn1c(=NC(=O)c2ccc(S(=O)(=O)N3CCc4ccccc4C3)cc2)sc2cc(S(N)(=O)=O)ccc21	0	?	-65	?	0
COc1ccccc1CNC(=O)CCN=C1NS(=O)(=O)c2ccccc21	-	-	0	0	0
O=S(=O)(c1ccc(SCc2ccc(Br)cc2)nc1)N1CCCCC1	0	0	0	0	?
CCN(CC)CCOc1nnc(-c2ccc(OC)cc2)c2ccccc12	-	-	-72	0	0
COCCCNC(=S)N1CCC(C(=O)c2ccc(Cl)cc2)CC1	?	0	0	3.98µM	?
CCC(CC)C(C(=O)NC1CCCCC1)N1C(=O)C(=O)c2ccccc21 (configuration not stated)	-	-	0	-	-
COc1ccc(C(=O)c2sc(NC(C)C)nc2N)cc1OC	11µM	-	?	?	0
CCN1C(=O)/C(=C/c2nc3ccccc3c(=O)n2-c2ccccc2)c2ccccc21	?	-	-102	0	25µM
O=S(=O)(Nc1ccc(-c2ccc3nncn3n2)cc1)c1cc(F)ccc1F	0	?	0	0	0
O=C(CSc1nc2ccccc2nc1N1CCCC1)Nc1ccc(F)cc1	0	0	-65	?	0
CC(=O)NCCNC(=O)c1cccc(NS(=O)(=O)c2ccc3c(c2)OCCO3)c1	0	0	0	0	0
O=S(=O)(N1CCN(c2nc(-c3cccs3)nc3ccccc23)CC1)C(F)(F)F	0	0	-	-	-
COc1ccccc1N1CCN(C(=O)c2cc(-c3ccccc3)nc3c2cnn3C(C)C)CC1	0	0	0	-	0
COc1cc2[nH]c(C)c(-c3ccccc3)c(=O)c2cc1Cl	0	0	0	-	0
COc1ccc(NC(=O)c2cc3cc(OC)ccc3oc2=O)cc1	-	-	0	0	0
N#Cc1cc(Oc2cccc3cccnc23)c(-n2nnc3ccccc32)cc1C#N	-	-	-	?	16µM
O=[N+]([O-])c1ccc(C=Nc2ccc(Cl)c([N+](=O)[O-])c2)s1	-	-	-99	-	-
CCCCn1c(NC(=O)c2ccccc2)nc2ccccc21	0	0	0	12.6µM	-
CCOc1ccccc1N1C(=O)CN(Cc2ccc(OC)c(OC)c2)C1=S	-	-	0	12.6µM	0
O=C(COc1ccc(Cl)cc1Cl)NC(=S)Nc1ccc(CN2CCOCC2)cc1	0	0	0	0	28.2µM
COc1ccc(C(=O)/C=C/C(=O)N(Cc2ccccc2)C(C(=O)NC2CCCCC2)c2ccncc2)c(O)c1 (configuration not stated)	0	0	?	0	0
CCS(=O)(=O)N1CCc2cc(C(=O)Nc3cc(OC)c(Cl)cc3OC)ccc21	0	0	0	-	0
CCCCCCCN(C(=O)CCl)c1cccc(C)c1	0	0	-86.4	12.6µM	28.2µM
COCCNC(=O)c1ccccc1NC(=O)c1ccccc1SC	0	0	0	0	0
SMILES	VACV Venus inh	Vaccinia mCherry	HCMV inh	HCV inhibitor	FMDV inh
Nc1nc(=S)c2[nH]cnc2[nH]1	?	?	-86	1.3µM	0
O=C1[C@H]2[C@@H](c3ccc(F)cc3)N3C(=O)N(c4ccc(Br)cc4)C(=O)[C@@]3(Cc3ccccc3)[C@H]2C(=O)N1C1CCCCC1	?	0	0	0	0
CN(CCO)c1cc(Sc2nc3ccccc3s2)c2nonc2c1[N+](=O)[O-]	-	-	-104	11µM	22µM
Cc1ccc(C(c2ccccc2)c2c(C)[nH]c3ccccc23)s1 (configuration not stated)	0	0	-83	-	0
c1ccc(Sc2nc(N3CCCCC3)nc(N3CCCCC3)n2)nc1	-	-	0	10µM	0
Cc1cccc(NC(=O)CSc2cc(C)c3ccccc3n2)c1	0	0	-74	-	0
COc1cccc(C2c3[nH]c4ccccc4c3C[C@H]3C(=O)N(c4ccccc4C(=O)N4CCC[C@H]4C(=O)O)C(=O)N23)c1 (some centres not stated)	0	0	0	2.24µM	0
COc1ccc2oc(=O)cc(CN3CCN(C(=O)c4ccccc4)CC3)c2c1	0	0	0	-	0
CC(C)(C)OC(=O)C(Oc1ccccc1[N+](=O)[O-])C(=O)OC(C)(C)C	0	0	0	-	0
CCOc1ccc(CCNC(=O)c2cccc(S(=O)(=O)N3CCN(C(C)=O)CC3)c2)cc1OCC	0	0	0	?	0
NC(=S)N=Nc1c(O)n(CC(=O)Nc2ccccc2)c2ccccc12	-	-	0	0	0
Cc1cc2oc(=O)cc(C)c2cc1NC(=O)CCl	?	?	-100	?	?
COc1ccc2c(C)nc(Nc3nc(-c4ccccc4)cc(=O)[nH]3)nc2c1	4µM	?	-93	5.6µM	0
Cc1cc(C)nc(SCc2cn3c(C)cccc3n2)n1	0	0	0	0	0
O=C(OCc1cc(=O)n2nc(C3CCCCC3)sc2n1)c1ccc(F)cc1	?	0	0	-	0
CC(Oc1ccc(Br)cc1)C(=O)Nc1ccc(S(=O)(=O)N(C)C2CCN(C)CC2)cc1 (configuration not stated)	?	0	?	6.3µM	0
Nc1ccc(Nc2ccccc2N)cc1	0	0	0	11.2µM	0
CCc1ccc(NC(=O)C(CC)Sc2nc3cc4c(cc3c(=O)n2Cc2ccco2)OCO4)cc1 (configuration not stated)	-	-	?	?	0
Cc1ccc(S(=O)(=O)/N=C2/C=C(Sc3ncn[nH]3)C(=O)c3ccccc32)cc1	7.08µM	2.82µM	-	3.98µM	0
COc1ccccc1/C=c1\sc2nc(-c3ccccc3OC)nn2c1=O	0	0	0	0	0
O=S(=O)(Nc1ccc(C(F)(F)F)cc1)c1ccc2c(c1)OCCO2	0	0	0	-	0
O=C(c1cnccn1)N1CCC2(CCCN(c3ccc(-c4ccccc4)cc3)C2)CC1	-	-	-	-	0
COCCNC(=O)C1(C)CCN(C(=O)c2cccnc2Oc2ccccc2)C1 (configuration not stated)	32µM	28µM	0	-	0
CC(C)n1cnc2c(NCc3ccccc3)cc(N[C@H](C)CO)cc21	14.1µM	?	-	?	8.91µM
CCCc1c(C(=O)N/N=C(\C)c2ccc(O)cc2)nnn1-c1nonc1N	-	-	?	0	0
C[C@H](CO)N1C[C@H](C)[C@H](CN(C)Cc2cccc(F)c2)Oc2ncc(C3=CCCC3)cc2C1=O	-	-	0	-	-
CCCNC(=O)C1=CC(c2ccc3c(c2)OCO3)=NS(=O)(=O)N1C	0	0	0	-	0
COc1ccc(C(=O)N2CCCC(C)(C(=O)NS(=O)(=O)C3CC3)C2)cc1 (configuration not stated)	0	0	0	-	0
CN(C)c1ncc2nc(-c3cc(F)cc(F)c3)c(=O)n(C[C@H]3CCCO3)c2n1	-	-	-	-	0
